Assay outcomes as filed in PubChem BioAssay.
Peg3 promoter: Peg3 promoter activity inhibition. HeLa PEG-Prom luciferase reporter, luminescence, overnight. inhibition, % at 20 µM. 360,000 compounds, 1.7% hits. AID 588405;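 active = inhibition of at least 50% at 20 µM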
HIF-2a inh: HIF-2a inhibition; 360,000 compounds, 0.72% hits; AID 624352; 786-0 RCC cells HIF-2a reporter, luciferase luminescence, overnight; inhibition, % at 18.8 µM;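 active = inhibition of the luminescence signal of 40% or more relative to plate controls, in a single-dose primary screen at 18.75 µM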
TRPM1 prom inh: inhibitors of MITF-driven TRPM1 promoter in melanoma cells; AID 488899; inhibition, % at 12.5 µM; SK-MEL-5 TRPM1 promoter luciferase, 24 h; 330,000 compounds, 0.83% hits;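 active = mean inhibition across replicates of 60% or more, whatever share of single replicates reaches that level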
KKLEB tox: reduces viability of KKLEB cystic fibrosis airway cells. 360,000 compounds, 0.36% hits. KKLEB CF airway cells viability, ATPlite luminescence, overnight; active compounds read low; cells stimulated with P. aeruginosa culture filtrate. activity change (cytotoxicity), % at 5 µM;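 active = corrected activity change at or below -50% at 5 µM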
ABHD5 PLIN5 PPI: inhibitors of human ABHD5-perilipin-5 interaction. Q00G26+Q8WTS1. 360,000 compounds, 0.78% hits. inhibition, % at 4 µM. Split G. princeps luciferase complementation, luminescence, 4 h;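 active = inhibition above the mean inhibition across every tested compound plus 3 SD, cut at about 22% in these data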;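 also: 0% = DMSO only wells and the 100% control is not disclosed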
Target sequence (Q00G26 whole entry, looked up): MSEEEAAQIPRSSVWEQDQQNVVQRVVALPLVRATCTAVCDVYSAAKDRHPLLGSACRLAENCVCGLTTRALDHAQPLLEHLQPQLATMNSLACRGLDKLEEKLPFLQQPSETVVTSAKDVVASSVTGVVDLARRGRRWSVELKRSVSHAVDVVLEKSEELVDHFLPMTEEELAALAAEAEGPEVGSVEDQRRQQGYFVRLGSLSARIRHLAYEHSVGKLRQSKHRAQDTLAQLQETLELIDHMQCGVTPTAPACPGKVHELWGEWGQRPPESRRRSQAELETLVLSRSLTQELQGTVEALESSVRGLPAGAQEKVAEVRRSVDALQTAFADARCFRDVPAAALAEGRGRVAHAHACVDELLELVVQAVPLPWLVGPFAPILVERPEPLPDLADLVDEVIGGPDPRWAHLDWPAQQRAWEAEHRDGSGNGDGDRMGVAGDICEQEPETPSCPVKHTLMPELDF
Target sequence (Q8WTS1 whole entry, looked up): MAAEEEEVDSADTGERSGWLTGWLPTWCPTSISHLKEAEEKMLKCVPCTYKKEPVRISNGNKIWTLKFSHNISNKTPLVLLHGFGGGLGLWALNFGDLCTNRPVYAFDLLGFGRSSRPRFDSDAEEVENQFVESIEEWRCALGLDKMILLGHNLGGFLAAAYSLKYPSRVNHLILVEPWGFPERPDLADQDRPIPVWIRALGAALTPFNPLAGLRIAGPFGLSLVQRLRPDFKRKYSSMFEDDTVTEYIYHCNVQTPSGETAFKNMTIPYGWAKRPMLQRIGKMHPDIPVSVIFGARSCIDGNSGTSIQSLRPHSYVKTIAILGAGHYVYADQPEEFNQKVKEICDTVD
CF NFkB inh: cystic fibrosis NF-kB activation inhibition | inhibition, % at 5 µM | 360,000 compounds, 0.86% hits | KKLEB NF-kB-GFP reporter, PAF-induced, GFP fluorescence overnight;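 active = at least 50% inhibition at 5 µM, scaled per plate between neutral and stimulator controls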;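 also: PAF is a Pseudomonas aeruginosa culture filtrate used as stimulus; plate controls were PAF-stimulated DMSO wells for no effect and unstimulated DMSO wells for full effect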
Numbers without * were called inactive. Most compounds without a hit are left out; they make up all but 3.1% or so of the library.

For CN(C)CCCNc1nc2sc3c(c2c(=O)n1CCc1ccccc1)CCCCC3 the results were Peg3 promoter 113*, HIF-2a inh -19, TRPM1 prom inh 65*, KKLEB tox -7, ABHD5 PLIN5 PPI 6 and CF NFkB inh 15.
Screening C[C@@H]1CN([C@@H](C)CO)C(=O)c2cc(NC(=O)Nc3ccc(F)cc3)ccc2O[C@@H]1CN(C)Cc1ccc(Oc2ccccc2)cc1 returned Peg3 promoter 80*, HIF-2a inh 1, TRPM1 prom inh 14, KKLEB tox -9, ABHD5 PLIN5 PPI 6 and CF NFkB inh 18.
`Cc1ccc2oc(C(=O)NCC(c3ccco3)N(C)C)c(C)c2c1` (centres undefined) gave Peg3 promoter -159, HIF-2a inh -169, TRPM1 prom inh -37, KKLEB tox 4, ABHD5 PLIN5 PPI -3 and CF NFkB inh -2.
COc1cc(OC)cc(-c2noc([C@@H]3O[C@H](CO)[C@H](O)[C@H](O)[C@H]3O)n2)c1 was read as Peg3 promoter 10, HIF-2a inh 9, KKLEB tox 12, ABHD5 PLIN5 PPI -1 and CF NFkB inh -12.
CCOc1ccc(N/C=C/C(=O)c2ccccc2)c([N+](=O)[O-])c1 was read as Peg3 promoter 41, HIF-2a inh 38, TRPM1 prom inh 6, KKLEB tox -58*, ABHD5 PLIN5 PPI 4 and CF NFkB inh -40.
Cc1ccc(S(=O)(=O)c2nc(-c3ccccc3Cl)oc2N2CCN(C)CC2)cc1 was read as Peg3 promoter 31, HIF-2a inh -6, TRPM1 prom inh -12, KKLEB tox -11, ABHD5 PLIN5 PPI 4 and CF NFkB inh 7.
`O=S(=O)(NCc1cn2ccccc2n1)c1cccs1` gave Peg3 promoter -56, HIF-2a inh -90, TRPM1 prom inh -28, KKLEB tox 1, ABHD5 PLIN5 PPI -4 and CF NFkB inh 7.
For Cc1ccc(/C=C2\SC(=S)N(CCC(=O)N3CCCCC3)C2=O)cc1 the results were Peg3 promoter 20, HIF-2a inh 22, TRPM1 prom inh 5, KKLEB tox 11, ABHD5 PLIN5 PPI 11 and CF NFkB inh 17.
`NCC(c1ccc(Cl)cc1Cl)c1c[nH]c2ccccc12` (centres undefined) gave Peg3 promoter 96*, HIF-2a inh 7, TRPM1 prom inh 17, KKLEB tox -16, ABHD5 PLIN5 PPI 12 and CF NFkB inh 21.
`O=C(O)Cn1c2c(c3ccccc31)CSc1ccc(Cl)cc1-2` gave Peg3 promoter 9, HIF-2a inh 15, TRPM1 prom inh 18, KKLEB tox 1, ABHD5 PLIN5 PPI 23* and CF NFkB inh 6.
Screening Oc1ccc(N=Nc2ccccc2-c2nn[nH]n2)c(O)c1 returned Peg3 promoter 3, HIF-2a inh -2, TRPM1 prom inh 15, KKLEB tox 10, ABHD5 PLIN5 PPI -5 and CF NFkB inh -3.
Screening O=C(c1ccccc1)c1nn(-c2ccccc2)c(=O)cc1C(F)(F)F returned Peg3 promoter 19, HIF-2a inh 28, TRPM1 prom inh 13, KKLEB tox -2, ABHD5 PLIN5 PPI -5 and CF NFkB inh -3.
Screening COc1ccc(NC(=O)Nc2nc(C(N)Cc3ccc(C(F)(F)F)cc3)cs2)cc1 (centres undefined) returned Peg3 promoter 98*, HIF-2a inh 2, KKLEB tox -17, ABHD5 PLIN5 PPI -6 and CF NFkB inh 28.
`O=C(NC1CCCCC1)C(c1cccs1)N(C(=O)Cc1c[nH]c2ccccc12)c1ccc(F)cc1` (centres undefined) gave Peg3 promoter 85*, HIF-2a inh 6, TRPM1 prom inh 18, KKLEB tox 14, ABHD5 PLIN5 PPI -3 and CF NFkB inh 9.
Screening CC(=O)Nc1ccccc1C returned Peg3 promoter 11, HIF-2a inh 13, TRPM1 prom inh 3, KKLEB tox -4, ABHD5 PLIN5 PPI -9 and CF NFkB inh 16.
`O=S(=O)(N[C@H](CO)c1ccccc1)c1ccc(Br)cc1F` gave Peg3 promoter 5, HIF-2a inh -1, TRPM1 prom inh -1, KKLEB tox 7, ABHD5 PLIN5 PPI 5 and CF NFkB inh -5.
For COc1ccccc1/C=C(/NC(=O)c1ccc(Cl)cc1Cl)C(=O)O the results were Peg3 promoter -7, HIF-2a inh 4, TRPM1 prom inh 6, KKLEB tox 10, ABHD5 PLIN5 PPI -1 and CF NFkB inh -27.
COc1ccccc1C=NN=C(NN=Cc1ccccc1OC)NN=Cc1ccccc1OC was read as Peg3 promoter 3, HIF-2a inh -147, TRPM1 prom inh 88*, KKLEB tox -4, ABHD5 PLIN5 PPI -49 and CF NFkB inh 34.
Screening COC1C=CC=C(C)C(=O)NC2=CC(=O)C(N)=C(CC(C)CC(OC)C(O)C(C)C=C(C)C1OC(N)=O)C2=O (centres undefined) returned Peg3 promoter 64*, HIF-2a inh -45, TRPM1 prom inh 65*, KKLEB tox 17, ABHD5 PLIN5 PPI -12 and CF NFkB inh 64*.
Screening Cc1nc(C(=O)NC(C)C)nn1-c1cc(Cl)cc(Cl)c1 returned Peg3 promoter -8, HIF-2a inh 7, TRPM1 prom inh -16, KKLEB tox -3, ABHD5 PLIN5 PPI -4 and CF NFkB inh 2.
For Cc1nc2nc(C)c(CCC(=O)NC(C)c3ccc4c(c3)OCCO4)c(C)n2n1 (centres undefined) the results were Peg3 promoter -11, HIF-2a inh -12, TRPM1 prom inh 0, KKLEB tox 5, ABHD5 PLIN5 PPI 5 and CF NFkB inh -7.
For COc1ccc(N(CC(=O)NCCSC2CCCCC2)S(=O)(=O)c2ccccc2)cc1OC the results were Peg3 promoter 8, HIF-2a inh 10, TRPM1 prom inh -6, KKLEB tox 2, ABHD5 PLIN5 PPI -8 and CF NFkB inh 6.
For O=C(Nc1ccc(-c2nc3ccc(NC(=O)c4cccs4)cc3[nH]2)cc1)c1cccs1 the results were Peg3 promoter 66*, HIF-2a inh 15, TRPM1 prom inh 79*, KKLEB tox -8, ABHD5 PLIN5 PPI 6 and CF NFkB inh 7.
O=C(CCC(=O)N1CCCC1)Nc1ccc(Cl)c(Cl)c1 was read as Peg3 promoter -5, HIF-2a inh -44, TRPM1 prom inh -12, KKLEB tox 9, ABHD5 PLIN5 PPI 0 and CF NFkB inh -8.
Screening CN(C)CC/C=C1\c2ccccc2COc2ccccc21 returned Peg3 promoter -29, HIF-2a inh -10, TRPM1 prom inh -2, KKLEB tox -56*, ABHD5 PLIN5 PPI -6 and CF NFkB inh -11.
For COC(=O)c1cc(S(=O)(=O)Nc2cccc(OC)c2)cn1C the results were Peg3 promoter 52*, HIF-2a inh 9, TRPM1 prom inh 12, KKLEB tox -2, ABHD5 PLIN5 PPI 1 and CF NFkB inh 1.
`N#C/C(=C\Nc1ccc2c(c1)OCCO2)c1nc(-c2ccccc2)cs1` gave Peg3 promoter 10, HIF-2a inh -1, TRPM1 prom inh -17, KKLEB tox -76*, ABHD5 PLIN5 PPI 4 and CF NFkB inh 77*.
